Results filed as inconclusive are left out. Values without a mark were called inactive. Activity calls are given as the source filed them. Calls come from the whole dose curve; as a rule, active = well fitted inhibition curve with a large enough effect; inconclusive = small, poorly fitted or top-dose-only effect; inactive = no such curve, though single readings can be large or run the other way.
What follows are compounds tested on Zika virus NS2B-NS3 protease (unlinked complex) (assay: Primary screen GU Rhodamine qHTS for Zika virus inhibitors: Unlinked NS2B-NS3 protease assay (AID 1347159; note: nearly all actives have a fitted effect of over 60% in size)). Conditions: Recombinant ZIKV NS2B-NS3 protease, Rhodamine110 substrate fluorescence; series mostly up to 107 µM; activity change, negative = inhibition: at the top concentration.
How it was run: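 Percent inhibition came from the 15-min rise in Rhodamine110 fluorescence (1.5 microM substrate, ~15% conversion), normalized to no-inhibitor and no-enzyme wells and Hill-fitted. Unlinked protease, 25 nM, pH 8.0 Tris buffer; compounds up to 114 microM, 15-min preincubation.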
% is set by controls: 0 for no effect and ±100 for the full control effect; potency is the fitted concentration of half-maximal effect.

SMILES | activity change, negative = inhibition | Potency
CC1CCC2(C(=O)O)CCC3(C)C(=CCC4C5(C)CCC(O)C(C)(C(=O)O)C5CCC43C)C2C1(C)O (stereo not drawn) | -25.7% [at 57.1 µM] | –
C=CC(C)(O)CC/C=C(\C)COC1O[C@H](CO)[C@@H](O)[C@H](O)[C@H]1O (stereo partly drawn) | – | 12.6 µM (active)
Cc1cccc(NC(=O)CN2CCC(c3ccccn3)CC2)c1 | 58.9% | –
Fc1cccc(CN(C2=NCCN2)c2c(Cl)cccc2Cl)c1 | 0% | –
CC(/C=C/C=C(\C)C(=O)O[C@@H]1O[C@H](CO[C@@H]2O[C@H](CO)[C@@H](O)[C@H](O)[C@H]2O)[C@@H](O)[C@H](O)[C@H]1O)=C\C=C\C=C(C)\C=C\C=C(/C)C(=O)O[C@@H]1C[C@](O)(C(=O)O)C[C@@H](O)[C@H]1OC(=O)/C=C/c1ccc(O)c(O)c1 | – | 1.78 µM (active)
CC(=O)c1ccc(O[C@@H]2O[C@H](CO[C@@H]3OC[C@@H](O)[C@H](O)[C@H]3O)[C@@H](O)[C@H](O)[C@H]2O)cc1 | 15.7% [at 57.1 µM] | –
NC(=O)[C@H](Cc1ccccc1)NC(=O)[C@H](CCCN=C(N)N)NC(=O)C12CC3CC(CC(C3)C1)C2 | -7.71% [at 19.1 µM] | –
COc1cc(/C=C/C(=O)O[C@@H]2C[C@](O)(C(=O)O)C[C@@H](O)[C@H]2O)ccc1O | -15.3% | –
OCC(O)C(c1c[nH]c2ccccc12)c1c[nH]c2ccccc12 (stereo not drawn) | – | 50.1 µM (active)
CCOc1ccc(-c2nn3ncccc3c2-c2ccc(S(C)(=O)=O)cc2)cc1 | 52.2% | –
C/C=C(\C)C1C(C)=CC2CCC(OS(=O)(=O)O)C(C)C2C1/C=C/C=C/C(=O)O (stereo not drawn) | – | 8.91 µM (active)
Cc1ccc(C)c(NC(=O)CNS(=O)(=O)c2ccc3[nH]c(=O)oc3c2)c1 | 6.43% | –
CC1(C)COC(=O)[C@@H]1O[C@@H]1O[C@H](CO)[C@@H](O)[C@H](O)[C@H]1O | 25% | –
CC(C)C1(O)C=C2C(=O)CC3C(C)(C(=O)O)CCCC3(C)C2CC1 (stereo not drawn) | 5.15% | –
CC(C)C1NC(=O)C2CCCN2C1=O (stereo not drawn) | 12.4% | –
COC(=O)[C@]1(C)CCC[C@@]2(C)C(=O)CC[C@H]3C(=O)C=C(CC[C@@H]21)C3O (stereo partly drawn) | -25.9% | –
CC1=C2C3OC(=O)C(C)C3(O)CCC2(C)CCC1 (stereo not drawn) | -16.6% | –

SMILES | activity change, negative = inhibition | Potency
CC(=O)O[C@H]1C[C@@]2(C)[C@@H](CC[C@H]3[C@@]4(C)C=CC(=O)[C@@H](C)[C@@H]4[C@H](OC(C)=O)C(=O)[C@@]32C)/C1=C(\CCC=C(C)C)C(=O)O | 58.6% [at 57.1 µM] | –
COc1cc(C(=O)OC[C@@]2(O)CO[C@@H](O[C@H]3[C@H](Oc4ccc(O)cc4)O[C@H](CO)[C@@H](O)[C@@H]3O)[C@@H]2O)cc(OC)c1O | -6.83% [at 32.5 µM] | –
C/C1=C\CC(C)(C)/C=C/C/C(C(=O)O)=C/CC1 | – | 14.1 µM (active)
COc1ccc(CC(NC(C)=O)C(=O)O)cc1 (stereo not drawn) | – | 31.6 µM (active)
O=C(O)CCc1ccc(NCc2cccc3c2CCCN3CCOc2ccccc2)cc1F | – | 3.16 µM (active)
CC1CC=C2C1CC1(O)C(=O)CC2(C)C1(C)CO (stereo not drawn) | – | 35.5 µM (active)
C=C1CCC2C(C)(C)CC(O)CC2(C)C1CCC(C)CCOC(=O)CCC(=O)O (stereo not drawn) | – | 2.51 µM (active)
CC(C)CC(=O)NCCn1cc(C(=O)O)c(=O)cc1C(O)c1ccccc1 (stereo not drawn) | -10.9% | –
CN1CCN(c2nc(-c3ccc(C(=O)NC4(C(=O)NCC#N)CCCCC4)cc3)cs2)CC1 | -7.55% | –
C=Cc1ccc(O[C@@H]2O[C@H](CO[C@@H]3O[C@@H](C)[C@H](O)[C@@H](O)[C@H]3O)[C@@H](O)[C@H](O)[C@H]2O)cc1 | 0.436% [at 57.1 µM] | –
CN(C)C(=O)C(O)C(Cc1ccccc1)NC(=O)c1cc2cc(Cl)ccc2[nH]1 (stereo not drawn) | -15.1% | –
C[C@@H]1CCC2C(C)(C)[C@H](O)[C@H](O)C[C@]2(C)[C@@]12Cc1c(O)cc3c(c1O2)CN(CCCC(=O)O)C3=O (stereo partly drawn) | -16.2% [at 57.1 µM] | –
COc1ccc(C2OCC3C(c4cc(OC)c5c(c4)OCO5)OCC23)cc1OC (stereo not drawn) | 2.33% [at 57.1 µM] | –
COC(=O)C1=CO[C@@H](O[C@@H]2O[C@H](CO)[C@@H](O)[C@H](O)[C@H]2O)[C@H]2[C@@H]1[C@H](O)[C@H](O)[C@]2(C)O | 7.24% [at 57.1 µM] | –
CC1(C)CC[C@]2(C(=O)O)CC[C@]3(C)C(=CCC4[C@@]5(C)CC[C@H](O[C@H]6O[C@H](C(=O)O)[C@@H](O)[C@H](O[C@@H]7O[C@H](CO)[C@H](O)[C@H](O)[C@H]7O)[C@H]6O)C(C)(C)C5CC[C@]43C)[C@@H]2C1 (stereo partly drawn) | – | 8.91 µM (active)
CC1=CCC[C@@H]2[C@](CCc3ccoc3)(C(=O)O)[C@H](C)CC[C@@]12C | – | 8.91 µM (active)

Source: PubChem BioAssay (NCATS)
